The record followed here is PubChem BioAssay AID2551 (National Center for Advancing Translational Sciences (NCATS), 2010).

The campaign covered roughly 310,000 compounds. About 17,000 (5.5%) were called active. A call without a number means that no potency is given here. About 11% were inconclusive and are not listed. Only a selection was taken, and actives are over-represented in it overall. Values without a mark were called inactive. Calls follow the shape of the dose curve; as a rule, active = well fitted inhibition curve with a large enough effect; inconclusive = small, poorly fitted or top-dose-only effect, or effect the other way; inactive = no such curve, though single readings can be large or run the other way.
Potency is read from the fitted curve at half-maximal effect.

Nuclear receptor ROR-gamma (Mus musculus), sequence (P51450 whole entry, looked up, the tested form may be a part): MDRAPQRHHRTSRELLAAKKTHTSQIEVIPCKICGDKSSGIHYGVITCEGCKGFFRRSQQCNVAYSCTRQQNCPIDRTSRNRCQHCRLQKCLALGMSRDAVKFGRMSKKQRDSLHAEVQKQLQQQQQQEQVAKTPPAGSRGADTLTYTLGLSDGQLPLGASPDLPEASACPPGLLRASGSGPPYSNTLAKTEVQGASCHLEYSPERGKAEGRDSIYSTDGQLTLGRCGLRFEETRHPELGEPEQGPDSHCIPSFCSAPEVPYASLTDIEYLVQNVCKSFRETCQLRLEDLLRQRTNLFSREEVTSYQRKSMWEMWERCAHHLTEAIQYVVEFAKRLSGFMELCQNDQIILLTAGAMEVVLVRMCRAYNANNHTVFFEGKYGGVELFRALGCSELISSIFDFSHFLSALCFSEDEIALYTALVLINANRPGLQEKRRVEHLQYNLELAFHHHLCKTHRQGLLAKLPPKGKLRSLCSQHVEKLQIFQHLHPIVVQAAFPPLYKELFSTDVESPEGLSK

This assay concerns the target Nuclear receptor ROR-gamma (Mus musculus) (UniProt P51450). Nature of the assay: qHTS for inhibitors of ROR gamma transcriptional activity. Also: nearly all actives have a fitted effect of over 60% in size. Particulars: Drosophila S2 Gal4-RORgamma UAS-luciferase reporter, 20 h; series mostly up to 53.6 µM. In short, it runs like this:
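Schneider cells (Drosophila), stable Gal4 DBD–ROR gamma + UAS-luc; 1 hr cmpd preincubation; Cu2+ induction 700 uM final; 20 hr ambient; luminescence.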
`CCCCCc1ccc(-c2ccc(C(=O)O)cc2)nc1`: the Potency was 6.31 µM (active).

In the case of `O=S(=O)(c1cccc(Cn2nnc(-c3ccc(F)cc3)n2)c1)N1CCOCC1`, the Potency entry is “inactive”.

On to `COc1cc(C(=S)NC2CCCCC2)ccc1O`, for which the Potency entry is “inactive”.

Regarding `COc1ccc(OC)c(C2C3=C(N=c4s/c(=C\c5cccc(O)c5)c(=O)n42)c2ccccc2CC3)c1` (stereo unspecified), the Potency is 12.6 µM (active).

As for `Cc1ccc(CNC(=O)CCS(=O)(=O)c2ccc3c(c2)CC(C)N3C(=O)C2CC2)o1` (stereo unspecified), the Potency entry is “inactive”.

For `CNC[C@H](CC1CCCCC1)NC[C@H](NCCC1CCCC1)[C@H](C)O`, the Potency entry is “inactive”.

Take `O=C(Nc1ccc(S(=O)(=O)N2CCOCC2)cc1)c1ccc2ncsc2c1`: the Potency result was “inactive”.

With `Brc1ccc(/C=N/N2CCN(C3c4ccccc4-c4ccccc43)CC2)s1`, the Potency result was “inactive”.

On to `CCOC(=O)C1=C(C)NC(SC)=NC1c1ccccc1` (stereo unspecified), for which the Potency result is “inactive”.

Turning to `Cc1cc(C(=O)N/N=C/c2cc([N+](=O)[O-])cc(C)c2O)n[nH]1`, the Potency was 10 µM (active).

For `CC(C)(C)Nc1nc(-c2ccccn2)nc2ccccc12`, the Potency is 1.41 µM (active).

As to `COC(=O)c1cc(C(=O)NC(C)C2CC3CCC2C3)cc([N+](=O)[O-])c1` (stereo unspecified), the Potency result is “inactive”.

Turning to `COc1ccc(C(=O)COC(=O)CNC(=O)c2cccs2)cc1Br`, the Potency entry is “inactive”.

`O=C(NC1CC1)c1cccc(Br)c1`: the Potency entry is “inactive”.

Consider `CC1=NN(C(=O)Cc2ccc(C)cc2)C(O)(c2cccnc2)C1` (stereo unspecified), for which the Potency is 8.91 µM (active).

Turning to `Cc1ccc(S(=O)(=O)NNC(=O)/C=C/c2cccc(F)c2)cc1`, the Potency result was “inactive”.

`COCCOC1CCN(C(=O)c2ccc(OC)c(OC3CCN(C(C)C)CC3)c2)CC1`: the Potency result is “inactive”.

As for `CCCn1c(C2CCCN2c2nc(-c3ccc(C)cc3)cs2)nc2cc(Cl)c(N3CCCCC3)cc21` (stereo unspecified), the Potency was 10 µM (active).

Consider `CC1C(=O)C(C)C(c2ccc(O)cc2)NC1c1ccc(O)cc1` (stereo unspecified), for which the Potency result is “inactive”.

For `Cn1c(Nc2ccccc2)cc(=O)n(C)c1=O`, the Potency entry is “inactive”.

Consider `CN1c2ccccc2-c2nc3ccccc3n2C1c1ccco1` (stereo unspecified), for which the Potency is 14.1 µM (active).

Consider `O=C(NCCN1CCCC(O)C1)c1cc(COc2c(F)cccc2F)on1` (stereo unspecified), for which the Potency result was “inactive”.

With `O=c1c(-c2cccc(Cl)c2)c[nH]n1-c1ccccc1`, the Potency entry was “inactive”.

On to `Cc1cc(C)cc(C(=O)NCCN2CCOCC2)c1`, for which the Potency result is “inactive”.

For `Cc1ccccc1C(=O)NC(=S)Nc1ccc(N2CCN(C(=O)c3ccccc3)CC2)cc1`, the Potency was 22.4 µM (active).

With `COC(=O)Cn1c2ccc(C)cc2c2nc(C)sc21`, the Potency result is “inactive”.

In the case of `Cn1cc[n+](C)c1COc1ccc(C=O)cc1`, the activity change, negative = inhibition was -16.6% [at 1.91 µM].

Turning to `CCOc1ccc(NC(=O)c2cccc3c2C(=O)N(CC2CCCO2)C3)cc1` (stereo unspecified), the Potency entry was “inactive”.

Regarding `CC(NC(=O)CNC(=O)Cc1cccc2ccccc12)c1ccc(S(N)(=O)=O)cc1` (stereo unspecified), the Potency result is “inactive”.

For the compound `CC(Oc1ccc(Br)cc1Br)C(=O)NC1CCCC1` (stereo unspecified), the Potency result is “inactive”.

Turning to `CN(C)C(=O)c1ccc(NC(=O)c2ccccc2-c2ccccc2)cc1`, the Potency entry was “inactive”.
